PubChem BioAssay (NCI)
Compounds without any hit were thinned out: in the full panel of roughly 83,000, 20% have a hit.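 Step 1: grow cells in 96-well plates. Step 2: add test compound at a single concentration. Step 3: incubate 48 h. Step 4: record percent growth.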

Key:
Test in all cases: NCI-60 one-dose screen, 48 h (100 = growth as untreated, 0 = no growth, -100 = all killed); active means growth percent below 10; inactive means the rest
HCT-15 colon = settings: 10 µM unless noted
HT29 colon = settings: 10 µM unless noted
SNB-75 CNS = settings: 10 µM unless noted
SNB-19 CNS = settings: 10 µM unless noted
U251 CNS = settings: 10 µM unless noted
PC-3 prostate = settings: 10 µM unless noted
SK-MEL-5 melanoma = settings: 10 µM unless noted
LOX IMVI melanoma = settings: 10 µM
SK-MEL-28 melanoma = settings: 10 µM unless noted
SK-MEL-2 melanoma = settings: 10 µM unless noted
EKVX NSCLC = settings: 10 µM unless noted
UO-31 renal = settings: 10 µM unless noted
TK-10 renal = settings: 10 µM unless noted
ACHN renal = settings: 10 µM unless noted
CAKI-1 renal = settings: 10 µM unless noted
CCRF-CEM leukemia = settings: 10 µM unless noted
MOLT-4 leukemia = settings: 10 µM unless noted
SN12C renal = settings: 10 µM unless noted
A498 renal = settings: 10 µM unless noted

Measured: growth

C=C(C)COc1ccc(C(C)(C)C)cc1
inactive: HCT-15 colon 108% | HT29 colon 99.2% | SNB-75 CNS 94% | SNB-19 CNS 103% | U251 CNS 88.5% | PC-3 prostate 96.9% | SK-MEL-5 melanoma 104% | LOX IMVI melanoma 101% | SK-MEL-28 melanoma 108% | SK-MEL-2 melanoma 101% | EKVX NSCLC 98.9% | UO-31 renal 95.3% | TK-10 renal 97.1% | ACHN renal 105% | CAKI-1 renal 96.2% | CCRF-CEM leukemia 103% | MOLT-4 leukemia 111%

CCOC(C=O)OCC
inactive: HCT-15 colon 102% | HT29 colon 99.7% | SNB-75 CNS 98.5% | SNB-19 CNS 106% | U251 CNS 97.4% | PC-3 prostate 95.1% | SK-MEL-5 melanoma 106% | LOX IMVI melanoma 94.1% | SK-MEL-28 melanoma 116% | SK-MEL-2 melanoma 102% | SN12C renal 102% | UO-31 renal 94.4% | TK-10 renal 93.1% | CAKI-1 renal 97.8% | A498 renal 93.3% | CCRF-CEM leukemia 99.1% | MOLT-4 leukemia 85.2%

CN1CCCN(C(c2ccccc2)c2ccc(Br)cc2)CC1 (stereo not given)
inactive: HCT-15 colon 63.8% | HT29 colon 39.1% | SNB-75 CNS 38.5% | SNB-19 CNS 99.6% | U251 CNS 71.1% | PC-3 prostate 61.4% | SK-MEL-5 melanoma 60.3% | LOX IMVI melanoma 69.7% | SK-MEL-28 melanoma 64.9% | SK-MEL-2 melanoma 113% | EKVX NSCLC 66.9% | SN12C renal 65.4% | UO-31 renal 60.5% | TK-10 renal 61.4% | CAKI-1 renal 49.2% | A498 renal 74.2% | CCRF-CEM leukemia 96.6% | MOLT-4 leukemia 55.5%

COc1c(CNC(=O)CCl)cc2[nH]c(C)cc2c1CNC(=O)CCl
inactive: HCT-15 colon 70.5% | HT29 colon 38.3% | SNB-75 CNS 69.6% | SNB-19 CNS 83.5% | U251 CNS 10.3% | PC-3 prostate 67.9% | SK-MEL-5 melanoma 44.1% | LOX IMVI melanoma 34% | SK-MEL-28 melanoma 63.2% | SK-MEL-2 melanoma 54.9% | EKVX NSCLC 65.1% | SN12C renal 53.7% | UO-31 renal 60.7% | TK-10 renal 74.1% | ACHN renal 37.3% | A498 renal 84.4% | CCRF-CEM leukemia 25.6% | MOLT-4 leukemia 51%

O=C(NCCc1ccccc1)/C(=C\c1ccc(Cl)cc1Cl)NC(=O)c1ccccc1
inactive: HCT-15 colon 98.4% | HT29 colon 98.3% | SNB-75 CNS 83.4% | SNB-19 CNS 99.2% | U251 CNS 97% | PC-3 prostate 88.8% | SK-MEL-5 melanoma 96.4% | LOX IMVI melanoma 92.7% | SK-MEL-28 melanoma 105% | SK-MEL-2 melanoma 114% | EKVX NSCLC 96% | SN12C renal 96.1% | UO-31 renal 88.5% | TK-10 renal 96.6% | ACHN renal 98.9% | CAKI-1 renal 92.9% | CCRF-CEM leukemia 97.9% | MOLT-4 leukemia 94.7%

CC(C)N(CCCC#N)C(C)C
inactive: HCT-15 colon 96.7% | HT29 colon 86.6% | SNB-75 CNS 85.2% | SNB-19 CNS 90.7% | U251 CNS 92.4% | PC-3 prostate 86.7% | SK-MEL-5 melanoma 103% | LOX IMVI melanoma 97.7% | SK-MEL-2 melanoma 121% | SN12C renal 94% | UO-31 renal 86% | TK-10 renal 104% | CAKI-1 renal 95.1% | A498 renal 79.4% | CCRF-CEM leukemia 86.9% | MOLT-4 leukemia 112%

NS(=O)(=O)c1cc(=O)[nH]c(=O)[nH]1
inactive: HCT-15 colon 111% | HT29 colon 108% | SNB-75 CNS 93.1% | SNB-19 CNS 106% | U251 CNS 98% | PC-3 prostate 120% | SK-MEL-5 melanoma 107% | LOX IMVI melanoma 93.4% | SK-MEL-28 melanoma 110% | EKVX NSCLC 112% | UO-31 renal 100% | TK-10 renal 113% | ACHN renal 104% | CAKI-1 renal 111% | A498 renal 190% | CCRF-CEM leukemia 103% | MOLT-4 leukemia 148%

Nc1ccn(C2CC(N)C(CO)O2)c(=O)n1 (stereo not given)
inactive: HCT-15 colon 71.4% | HT29 colon 81.3% | SNB-75 CNS 77.6% | SNB-19 CNS 68.2% | U251 CNS 80.9% | PC-3 prostate 74.8% | SK-MEL-5 melanoma 83.6% | LOX IMVI melanoma 75.4% | SK-MEL-28 melanoma 118% | SK-MEL-2 melanoma 122% | EKVX NSCLC 100% | SN12C renal 67.4% | UO-31 renal 72.6% | TK-10 renal 99.4% | ACHN renal 20.1% | CAKI-1 renal 42.3% | MOLT-4 leukemia 31%

c1ccc2[nH]c(Cc3nc4ccccc4[nH]3)nc2c1
inactive: HCT-15 colon 107% | HT29 colon 112% | SNB-75 CNS 94.9% | SNB-19 CNS 130% | U251 CNS 106% | PC-3 prostate 93.7% | SK-MEL-5 melanoma 104% | LOX IMVI melanoma 109% | SK-MEL-28 melanoma 94.3% | SK-MEL-2 melanoma 121% | EKVX NSCLC 104% | SN12C renal 107% | UO-31 renal 95.3% | TK-10 renal 122% | ACHN renal 96.2% | CCRF-CEM leukemia 27.9% | MOLT-4 leukemia 110%
